Assay outcomes from PubChem.
CYP2C9 act: human CYP2C9 activators, primary screen, biochemical, luminescence; recombinant CYP2C9, luciferin-H conversion; active compounds read high; factor 1 = untreated enzyme, 0 = blocked; activation factor at 5 µM; actives 1.4% (n = 96,000);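 active = activation factor of 2 or more for CYP2C9 at a 5 µM dose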;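 note: 0 = sulfaphenazole-blocked wells and 1 = vehicle-only wells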
CYP2C9 inhib: blockers of cytochrome P450 2C9 activity – biochemical, luminescence, ADME assay, primary screen; CYP2C9 Supersomes, luciferin-H conversion; inhibition, % at 5 µM; actives 20% (n = 96,000);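 active = blocking of liver enzyme CYP2C9 beyond about 50% at 5 µM, limit read from the data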
CYP2C19 inh: blockers of cytochrome P450 2C19 activity – biochemical, luminescence, ADME assay, primary screen | AID 778, 2007 | CYP2C19 Supersomes, luciferin-H EGE luminescence, 30 min | inhibition, % at 5 µM | actives 21% (n = 96,000) | P33261;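 active = CYP2C19 inhibition above a set limit at 5 µM in the primary screen, cut at about 50% in these data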;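 note: plate controls were negative control wells for no effect and 2.5 mM tranylcypromine positive control for full effect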
Target sequence (P33261 whole entry, looked up): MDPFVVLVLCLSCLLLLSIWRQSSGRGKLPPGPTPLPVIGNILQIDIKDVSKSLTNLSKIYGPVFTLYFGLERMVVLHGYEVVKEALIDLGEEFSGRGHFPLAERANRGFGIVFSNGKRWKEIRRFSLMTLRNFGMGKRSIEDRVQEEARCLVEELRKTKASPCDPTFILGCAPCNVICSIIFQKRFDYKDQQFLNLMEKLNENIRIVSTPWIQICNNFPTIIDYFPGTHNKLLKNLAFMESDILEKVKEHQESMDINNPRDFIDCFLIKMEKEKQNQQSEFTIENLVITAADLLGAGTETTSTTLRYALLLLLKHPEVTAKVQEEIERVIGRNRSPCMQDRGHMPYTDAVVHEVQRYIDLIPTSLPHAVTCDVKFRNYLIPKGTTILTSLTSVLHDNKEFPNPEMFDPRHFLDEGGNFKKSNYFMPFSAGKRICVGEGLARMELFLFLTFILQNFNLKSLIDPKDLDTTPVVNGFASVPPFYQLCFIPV
CYP2C19 activ: human CYP2C19 activators, primary screen, biochemical, luminescence. Cytochrome P450 2C19 (Homo sapiens), P33261. recombinant CYP2C19, luciferin-H EGE luminescence; active compounds read high; 0 = fully inhibited enzyme, 1 = untreated enzyme. activation factor at 5 µM. 96,000 tested, under 10 active. AID 1025, 2008;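 active = activation factor of at least 2 at 5 µM in the primary screen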;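 note: 0 = wells with 2.5 mM tranylcypromine and 1 = vehicle-only wells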
Measles CPE: compounds protecting cells from measles virus cytopathic effect, primary screen, measles RdRp inhibitor project, single point, MLSMR library, absorbance; Measles virus-infected cells, CPE protection; protection (pct of control), % at 4 µM; actives 1.5% (n = 140,000); AID 841, 2007; in the data active = protection mostly above about 24%, no sharp cut-off; inactive = mostly below about 26%
* marks the source's active call; other numbers are inactive results. Hits are enriched below; roughly 22% of the tested compounds scored in any of these assays.

CCn1c(NCc2cc(OC)ccc2OC)nc2ccccc21 was read as CYP2C9 act 0.4, CYP2C9 inhib 58*, CYP2C19 inh 78*, CYP2C19 activ 0.2 and Measles CPE 18.
For Cn1c(=O)cc(OCCCC(=O)N2CCN(c3ccccc3)CC2)c2ccccc21 the results were CYP2C9 act 0.4, CYP2C9 inhib 61*, CYP2C19 inh 80*, CYP2C19 activ 0.2 and Measles CPE 8.
`COc1cccc(OCCNc2cc(N3CCOCC3)ccc2[N+](=O)[O-])c1` gave Measles CPE 11.
For Cc1ccc(C)c(SCC(=O)NCc2ccco2)c1 the results were CYP2C9 act 1, CYP2C9 inhib 1, CYP2C19 inh 31, CYP2C19 activ 0.7 and Measles CPE 2.
O=S(=O)(Nc1ccc(S(=O)(=O)Nc2nccs2)cc1)c1ccc2c(c1)OCCO2 was read as CYP2C9 act 0.3, CYP2C9 inhib 67*, CYP2C19 inh -8, CYP2C19 activ 1.1 and Measles CPE 5.
For Cc1cc(-c2c(C)n([O-])c(C)c(C)[n+]2=O)ccc1F the results were CYP2C9 act 1.1, CYP2C9 inhib -8, CYP2C19 inh 24, CYP2C19 activ 0.8 and Measles CPE 10.
For CCOC(=O)c1cc2sc(C)cc2n1CC(=O)N1CCN(C(=O)c2ccco2)CC1 the results were CYP2C9 act 0.8, CYP2C9 inhib 20, CYP2C19 inh 17, CYP2C19 activ 0.8 and Measles CPE 1.
Screening Nc1nc(SCC(=O)Nc2ccccc2Sc2ccccc2)n[nH]1 returned CYP2C9 act 0.5, CYP2C9 inhib 51*, CYP2C19 inh 99*, CYP2C19 activ 0 and Measles CPE 14.
Oc1c(C(c2cccs2)N2CCN(c3ccccc3)CC2)sc2ncnn12 (stereo not drawn) was read as Measles CPE 1.
For CC(C)CCNC(=O)c1ccc2c(c1)N(Cc1ccccc1)C(=O)CS2=O (stereo not drawn) the results were CYP2C9 act 0.5, CYP2C9 inhib 50*, CYP2C19 inh 13, CYP2C19 activ 0.9 and Measles CPE 9.
Screening Cc1noc(C)c1CSc1nnc(-c2cc(Cl)ccc2Cl)n1N returned CYP2C9 act 0.8, CYP2C9 inhib 25, CYP2C19 inh 32, CYP2C19 activ 0.7 and Measles CPE 3.
O=C(Cn1nc(C(F)(F)F)c2c1CCCC2)NCCN1CCOCC1 was read as CYP2C9 act 0.7, CYP2C9 inhib 27, CYP2C19 inh 64*, CYP2C19 activ 0.4 and Measles CPE 3.
For O=C(Nc1cccc2cccnc12)c1cccnc1 the results were CYP2C9 act 2.1*, CYP2C9 inhib -112, CYP2C19 inh 46, CYP2C19 activ 0.5 and Measles CPE 1.
CCOC(=O)c1ccc2c(c1)nc(COc1ccc3ccccc3c1)n2CC was read as CYP2C9 act 0.5, CYP2C9 inhib 48, CYP2C19 inh 18, CYP2C19 activ 0.8 and Measles CPE 17.
`COc1ccc(Cl)cc1-n1c(C)cc(C=O)c1C` gave CYP2C9 act 0.4, CYP2C9 inhib 60*, CYP2C19 inh 87*, CYP2C19 activ 0.1 and Measles CPE 26.
`Cc1nccn1CCCN1C(=O)CNC1=S` gave Measles CPE 1.
Screening O=C(Nc1ccc2c(c1)CCC2)c1cccc(F)c1 returned Measles CPE 7.
O=C1c2ccccc2C(=O)N1CCC1=CCCCC1 was read as CYP2C9 act 0.8, CYP2C9 inhib 20, CYP2C19 inh 61*, CYP2C19 activ 0.4 and Measles CPE 20.
`COc1ccc2nc(NC(=O)C(NS(=O)(=O)c3cccc4nsnc34)C(C)C)sc2c1` (stereo not drawn) gave CYP2C9 act 0.3, CYP2C9 inhib 74*, CYP2C19 inh 41, CYP2C19 activ 0.6 and Measles CPE 0.
Screening Cc1cc2ncn(C(=O)c3cc(-c4ccccc4)nc4ccccc34)c2cc1C returned Measles CPE 29*.
`CCOC(=O)c1c(NC(=O)c2ccoc2C)sc(C)c1C` gave CYP2C9 act 1.4, CYP2C9 inhib -35, CYP2C19 inh -13, CYP2C19 activ 1.1 and Measles CPE 22.
For COc1ccccc1C(=O)N/N=C/c1ccc(Cl)s1 the results were Measles CPE 11.
`Cn1c(Cc2ccccc2)nnc1SCC(=O)Nc1ccc2c(c1)OCCO2` gave CYP2C9 act 0.3, CYP2C9 inhib 74*, CYP2C19 inh 75*, CYP2C19 activ 0.3 and Measles CPE 25.
For Cc1cccc(-c2nnc(SCC#N)n2Cc2ccccc2)c1 the results were CYP2C9 act 0.5, CYP2C9 inhib 51*, CYP2C19 inh 77*, CYP2C19 activ 0.2 and Measles CPE 8.
O=P(COc1ccccc1)(c1ccccc1)c1ccccc1 was read as CYP2C9 act 0.3, CYP2C9 inhib 72*, CYP2C19 inh 45, CYP2C19 activ 0.6 and Measles CPE 5.
Screening C/C(=N\OCC(=O)Nn1c(C)nc2ccccc2c1=O)c1ccccc1 returned Measles CPE 21.
CCOc1ccccc1NC(=O)Cn1c(=O)c2ccccc2n(CC)c1=O was read as Measles CPE 14.
For S=c1[nH]nc(Cc2ccccc2)n1Cc1ccco1 the results were CYP2C9 act 0.6, CYP2C9 inhib 39, CYP2C19 inh 71*, CYP2C19 activ 0.3 and Measles CPE 8.
`COc1cc(C(c2c(C)[nH][nH]c2=O)c2c(C)[nH][nH]c2=O)ccc1OS(=O)(=O)c1ccc(C)cc1` gave CYP2C9 act 0.3, CYP2C9 inhib 66*, CYP2C19 inh 85*, CYP2C19 activ 0.2 and Measles CPE 2.
For COC(=O)C1=C(C)NC2=C(C(=O)CCC2)C1c1cccs1 (stereo not drawn) the results were CYP2C9 act 0.2, CYP2C9 inhib 76*, CYP2C19 inh 79*, CYP2C19 activ 0.2 and Measles CPE 19.
Screening O=C(c1cccs1)N1CCN(S(=O)(=O)c2ccccc2)CC1 returned CYP2C9 act 0.3, CYP2C9 inhib 70*, CYP2C19 inh 97*, CYP2C19 activ 0 and Measles CPE 23.
